From PubChem BioAssay
VACV Venus inh – vaccinia inhibition (Venus reporter); Vaccinia virus Venus reporter expression, fluorescence; Potency, µM (highest dose often 36.5 µM), for inactives: at the highest dose activity change, negative = inhibition, most hits filed as inhibitors; 330,000 compounds, 0.46% hits; AID 720580; calls by dose curve; tested in A549 cells; further: on the % scale 0 is the no-effect control and ±100 the full control effect; nearly all actives have a fitted effect of over 30% in size
SARS PLpro yeast – inhibitors of SARS-CoV papain-like protease in yeast | S. cerevisiae expressing SARS-CoV PLpro, growth rescue | Potency, µM (series often up to 32.9 µM), inactives show top-dose activity, positive = growth rescue, most hits filed as activators | 330,000 compounds, 0.19% hits | AID 485353; calls by dose curve; further: 0% is about no effect; nearly all actives have a fitted effect of over 55% in size
VACV mCherry inh – inhibitors of vaccinia virus infection (mCherry reporter signal) | Vaccinia virus mCherry reporter infection, fluorescence | Potency, µM (series often up to 36.5 µM), for inactives: at the highest dose activity change, negative = inhibition, hits mostly inhibitors | 310,000 compounds, 0.63% hits | AID 720579; calls by dose curve; tested in A549 cells; further: on the % scale 0 is the no-effect control and ±100 the full control effect; nearly all actives have a fitted effect of over 35% in size
AMA1-RON2 inh – inhibitors of Plasmodium falciparum AMA1-RON2 interaction. AlphaScreen AMA1-biotinylated RON2 peptide binding. Potency, µM (titrated, usually from 58.2 µM), for the others: at the top dose activity change, negative = inhibition, usual class: inhibitors. 360,000 compounds, 0.2% hits. AID 720542;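 further: 0% = vehicle wells and -100% = peptide control; nearly all actives have a fitted effect of over 45% in size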
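AMA1 (3D7) with his tag at 25 nM final met compounds first, then biotinylated RON2 peptide at 25 nM; detection used donor plus acceptor beads, 10 µg/mL apiece, read by AlphaScreen after 30 min at room temperature.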
AmpC inh no detg – inhibitors of E. coli AmpC beta-lactamase without detergent; AID 485341; P00811; 330,000 compounds, 0.52% hits; AmpC nitrocefin hydrolysis, absorbance 480 nm, 0.0001% Triton; Potency, µM (doses to about 57.1 µM), inactives show at the top dose activity change, negative = inhibition, hits mostly inhibitors;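 further: plate controls were no compound for no effect and no enzyme for full effect; nearly all actives have a fitted effect of over 20% in size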
Target sequence (P00811 whole entry, looked up): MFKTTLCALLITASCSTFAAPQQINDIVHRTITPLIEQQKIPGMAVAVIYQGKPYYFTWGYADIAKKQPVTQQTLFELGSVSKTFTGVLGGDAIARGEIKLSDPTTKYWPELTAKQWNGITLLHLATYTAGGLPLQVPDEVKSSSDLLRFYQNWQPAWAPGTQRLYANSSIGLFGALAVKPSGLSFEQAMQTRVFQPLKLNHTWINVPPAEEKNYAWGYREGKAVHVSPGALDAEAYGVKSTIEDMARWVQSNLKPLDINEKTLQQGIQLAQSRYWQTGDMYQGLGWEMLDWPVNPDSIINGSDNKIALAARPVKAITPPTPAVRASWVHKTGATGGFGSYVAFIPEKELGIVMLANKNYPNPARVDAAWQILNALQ
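AmpC (5.3 nM in the dispensed reagent) in 20 mM phosphate pH 7.0 with 0.01% (detergent screen) or 0.0001% Triton X-100 was preincubated with compounds for 15 min at room temperature. Nitrocefin was then added from an 800 uM solution, and hydrolysis was followed at 480 nm.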
AmpC inh detg – blocks E. coli AmpC beta-lactamase in detergent assay | P00811 | AmpC hydrolysis of nitrocefin, absorbance 480 nm, 0.01% Triton | Potency, µM (highest dose often 114 µM), inactives show at the top dose activity change, negative = inhibition, usual class: inhibitors | 370,000 compounds, 0.041% hits;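 further: 0% = no-compound wells and -100% = no-enzyme wells; nearly all actives have a fitted effect of over 25% in size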
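AmpC (5.3 nM in the dispensed reagent) in 20 mM phosphate pH 7.0 with 0.01% (detergent screen) or 0.0001% Triton X-100 was preincubated with compounds for 15 min at room temperature. Nitrocefin was then added from an 800 uM solution, and hydrolysis was followed at 480 nm.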
An asterisk follows results filed as active; i = inactive; ? = inconclusive; / = no result given; [ ] = remark or other dose. In the library only some 1.3% were active in any assay of this set; here they are far more common. Unless noted, the call rests on the fitted dose curve; in most records, active means well fitted curve in the direction sought with a large enough effect; inconclusive means small, poorly fitted or top-dose-only effect, or another doubt; inactive means no such curve, though single readings can be large; an effect the other way counts as inactive or inconclusive. Potency means the concentration at half of the fitted maximal effect.

SMILES	VACV Venus inh	SARS PLpro yeast	VACV mCherry inh	AMA1-RON2 inh	AmpC inh no detg	AmpC inh detg
Cc1ccc(C(=O)N(Cc2ccc(N(C)C)cc2)CC2CCCO2)cc1 (stereo not given)	-9%	/	-3%	/	/	2%
O=c1[nH]c(-c2ccccn2)nc2sc(-c3ccccc3)cc12	?	-1%	4.5µM*	120%	-12%	-2%
COc1ccc(NC(=O)C2CCCCN2S(=O)(=O)c2ccc(F)cc2)cc1 (stereo not given)	-7%	-13%	-13%	0%	3.2µM*	12%
COc1ccc(OC)c(-c2ccnc(-n3ncc(C(=O)N4CCN(CCO)CC4)c3C3CC3)n2)c1	-4%	/	-11%	/	/	/
COc1cccc(Cc2nc3cccnc3n2C2CCN(Cc3ccc(C)s3)CC2)c1	-6%	/	-12%	/	/	/
c1ccc(-c2nnc(-c3ccco3)o2)cc1	-2%	-4%	-8%	-9%	-25%	6%
CN(C)CCCNc1c2ccccc2nc2ccccc12	8.9µM*	-6%	7.1µM*	-8%	1%	-5%
Oc1ccccc1C=NNc1nc2ccccc2s1	-29%	/	?	62%	/	/
COCCCN1C(=O)C(O)=C(C(=O)c2ccco2)C1c1ccccc1 (stereo not given)	-22%	-5%	/	-1%	-6%	?
COc1ccc(OCCNc2cc(N3CCOCC3)ccc2[N+](=O)[O-])cc1	?	-8%	11µM*	-16%	-17%	2%
O=C(Nc1ccn(CCCNCC(c2ccccc2)c2ccccc2)c(=O)n1)OCc1ccccc1	11µM*	/	13µM*	-12%	/	/
COc1cc([C@@H]2c3cc4c(cc3[C@H](O)[C@H]3COC(=O)[C@H]23)OCO4)cc(OC)c1OC	?	0%	?	2%	6%	-15%
CCOC(=O)N1CCC(NC(=O)Cn2cc3c(n2)CCC(C)C3)CC1 (stereo not given)	-17%	26%	/	6%	19%	-5%
CCC1CSC(Nc2ccc(C(=O)/C=C/c3ccc(Br)cc3)cc2)=N1 (stereo not given)	-24%	-54%	-18%	5%	19%	3%
Cc1nc2ccccc2nc1CN1CCOc2ccc(C(C)(O)COc3ccccc3)cc2C1 (stereo not given)	-18%	/	-23%	/	/	/
Cc1cc(C(=O)OCC(=O)N2CC(=O)Nc3ccccc32)c(C)n1-c1ccccc1	-18%	11%	-6%	-5%	-4%	5%
COc1cc(CNc2ccc(N3CCCC3)cc2)cc(Cl)c1OC	-11%	-1%	-6%	?	-11%	8%
CN(C)c1ccc(-c2csc(C(O)c3ccccc3)n2)cc1 (stereo not given)	-3%	/	24%	25µM*	/	/
C=C1CCC[C@]2(C)C[C@H]3OC(=O)C(CNC(C)CCCC(C)C)[C@H]3CC12 (stereo not given in full)	7.1µM*	-2%	?	1%	-1%	-5%
COc1ccc(N2CCN(Cc3csc(C)c3-c3ccc(C)cc3)CC2)cc1	-2%	-3%	-13%	10µM*	1%	-11%
CN(C)c1ccc(N=Nc2ccccc2C(=O)OCC(=O)N2CCCCCC2)cc1	-3%	-43%	-18%	18µM*	50%	-15%
COc1ccc(/C=N/NC2=NS(=O)(=O)c3ccccc32)cc1	/	2%	/	76%	-15%	3%
CCN(CC)CCOC(=O)CCc1cccc2ccccc12	-11%	-13%	-2%	-4%	1%	-13%
CCCSc1nnc(N2C(=O)CC(c3ccsc3)C3=C2CCCC3=O)s1 (stereo not given)	-10%	-2%	-7%	16%	4.5µM*	?
O=C(N/N=C/c1cn(-c2cccs2)nc1-c1ccccc1)c1ccccc1O	?	-71%	13µM*	64%	-29%	10%
SMILES	VACV Venus inh	SARS PLpro yeast	VACV mCherry inh	AMA1-RON2 inh	AmpC inh no detg	AmpC inh detg
COc1ccc(Sc2cnn(-c3ccccc3)c(=O)c2Cl)cc1	?	3%	13µM*	1%	-25%	5%
C=CCNc1nc(-c2ccccn2)nnc1-c1ccccc1	?	-34%	28µM*	?	-1%	3%
COc1ccc(C(=O)N/N=C/c2ccccc2OC(=O)c2ccccc2)cc1	?	-2%	2µM*	77%	-28%	0%
CCCn1nc2cc(C(=O)NCc3ccc4c(c3)OCO4)ccc2c1OCC	-21%	8%	i	-7%	-9%	0%
CCCC(O)c1nc2ccccc2n1CCCCOc1ccc(OC)cc1 (stereo not given)	9%	/	2%	/	/	3%
Cc1ccc(N2C(=O)NC(=O)/C(=C/c3cnc(-c4ccccc4)nc3)C2=O)cc1C	-5%	13µM*	-19%	16%	-22%	-18%
COc1ccc(/C=C(\C#N)C(=O)OCC(=O)NCc2ccccc2Cl)cc1	0%	1%	i	-4%	-24%	1%
COC(=O)c1cnc(SC)nc1C	/	6%	/	2.8µM*	-2%	1%
CN(C)c1cccc(C(=O)N/N=C/c2ccoc2)c1	-16%	/	-10%	5%	/	/
CC(=O)Oc1ccccc1C(=O)O	-8%	/	-12%	-26%	/	/
O=[N+]([O-])c1ccc(/C=N/NC(=S)Nc2ccccc2)o1	0%	-94%	-12%	25%	-9%	-8%
CCN(c1ccccc1)S(=O)(=O)c1ccc(Cl)c(C(=O)N(CC2CCCO2)C2CCS(=O)(=O)C2)c1 (stereo not given)	-18%	1%	i	30%	183%	3%
Cc1[nH]c2ccc(-c3n[nH]c(=S)n3-c3ccccc3)cc2c1C	-18%	0%	-7%	36%	-47%	-7%
Cc1c(C(=O)NCCc2cccnc2)cnn1-c1ncc2c(n1)-c1ccccc1CC2	-25%	/	?	/	/	/
O=C(OCC(=O)N1CCN(c2ccccc2)CC1)c1cnc(Cl)c(Cl)c1	/	-10%	/	/	15%	3%
CCN(CC)c1ccc(/C=N/NC(=S)NCc2ccccc2)c(O)c1	?	10µM*	?	5%[11.6 µM]	?	-10%
Cc1cc(C)n(CC(C)O)c(=O)c1C#N (stereo not given)	-3%	-1%	-2%	-12%	0.32µM*	0%
COc1cc(=O)n2c(c1C(=O)N(C)Cc1nccs1)CCN(Cc1c(F)ccc(F)c1F)CC2	-2%	/	-8%	/	/	/
